A short description of assay [1]: resazurin metabolic signal in HepG2 cells – cell-based, resazurin fluorescence, 24 h, PK04 Diversity Set, profiling panel (AID 1172). Further: test concentration not given here. Conditions: HepG2 viability, higher = more signal.
Assay [2] is described as follows: budding yeast growth changes without added modifier – OD600, strain BY4716, 24 h, basal condition, primary screen (AID 1173). Conditions: S. cerevisiae BY4716 growth, OD600, 24 h; higher = more signal, called active from +8 up or from −8 down.
Assay [3] is described as follows: viability profiling in MM1S myeloma cells – cell-based, resazurin fluorescence, basal, 24 h, PK04 Diversity Set, profiling panel (AID 1174).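 Further: MM1S multiple myeloma cell line; test concentration not given here.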 Conditions: higher = more signal, called active from +8 up or from −8 down.
Assay [4] concerns the target Dihydroorotate dehydrogenase (quinone), mitochondrial (Plasmodium falciparum (isolate 3D7)) (UniProt Q08210). Briefly: inhibition of P. falciparum DHODH – biochemical, C-terminal His tag, absorbance 600 nm, primary screen (AID 1175).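 Further: recombinant parasite enzyme with a five histidine tag at its C terminus; test concentration not given here.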 Conditions: PfDHODH enzyme, DCIP absorbance 600 nm; higher = more signal, called active from +8 up or from −8 down.
Assay [5] is described as follows: inhibition of PAO1 biofilm formation – strain PAO1, LB-PBS medium, absorbance 600 nm, primary screen (AID 1176). Further: test concentration not given here. The settings on record: P. aeruginosa PAO1 growth/biofilm, A600, 12 h; higher = more signal.
Assay [6] in a line: growth modulation of vineyard yeast isolate – strain RM11-1a, OD600, basal, 24 h, primary screen (AID 1177).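 Further: cultures grown under basal conditions with no added stressor; test concentration not given here.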 The settings on record: S. cerevisiae RM11-1a growth, OD600, 24 h; higher = more signal, called active from +8 up or from −8 down.
Assay [7] can be described thus: growth of efflux-deficient E. coli DRC39 – strain DRC39, OD650, 24 h, E. coli filamentation inducers, primary screen (AID 1178).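 Further: growth measured as culture turbidity by optical density at 650 nm; test concentration not given here.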 The settings on record: E. coli DRC39 acrAB, higher = more signal, called active from +8 up or from −8 down.
Assay [8] in a line: growth of efflux-deficient E. coli DRC39 – strain DRC39, OD650, 48 h, E. coli filamentation inducers, primary screen (AID 1179).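 Further: screen aims at cell division blockers that make cells filament.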 The settings on record: E. coli DRC39 delta-acrAB growth, higher = more signal, called active from +8 up or from −8 down.
The nature of assay [9]: viability profiling in RPMI8226 myeloma cells – cell-based, resazurin fluorescence, basal, 24 h, PK04 Diversity Set, profiling panel (AID 1180).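 Further: RPMI8826 multiple myeloma cell line at 5000 cells per well; test concentration not given here.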 The settings on record: higher = more signal.
Assay [10] addresses E3 ubiquitin-protein ligase XIAP (Homo sapiens) (UniProt P98170). Description: small molecules binding XIAP protein – biophysical, small-molecule microarray, fluorescence 635 nm, primary screen (AID 1181).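 Further: score merges 667 nm emission and signal to noise over triplicate slides.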 The settings on record: higher = more signal.

The source made the active and inactive calls. Unless noted, how the calls were made is not given here.

The source of these data is PubChem BioAssay.

Sequence of Dihydroorotate dehydrogenase (quinone), mitochondrial (Plasmodium falciparum (isolate 3D7)) (Q08210 whole entry, looked up): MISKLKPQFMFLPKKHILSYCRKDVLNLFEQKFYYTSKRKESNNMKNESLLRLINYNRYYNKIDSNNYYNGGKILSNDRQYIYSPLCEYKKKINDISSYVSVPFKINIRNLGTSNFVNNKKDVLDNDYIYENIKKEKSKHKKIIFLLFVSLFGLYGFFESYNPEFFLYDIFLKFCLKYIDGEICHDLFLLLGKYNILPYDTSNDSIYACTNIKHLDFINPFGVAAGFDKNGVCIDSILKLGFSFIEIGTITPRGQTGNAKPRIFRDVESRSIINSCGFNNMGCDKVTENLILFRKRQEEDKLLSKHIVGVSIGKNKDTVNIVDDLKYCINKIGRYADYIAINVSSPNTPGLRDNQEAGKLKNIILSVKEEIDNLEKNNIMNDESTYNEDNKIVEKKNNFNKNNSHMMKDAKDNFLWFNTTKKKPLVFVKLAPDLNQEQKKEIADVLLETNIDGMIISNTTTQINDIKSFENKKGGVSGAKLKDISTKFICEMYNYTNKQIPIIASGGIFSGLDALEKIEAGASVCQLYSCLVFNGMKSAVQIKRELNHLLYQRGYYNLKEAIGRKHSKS
Sequence of E3 ubiquitin-protein ligase XIAP (Homo sapiens) (P98170 whole entry, looked up): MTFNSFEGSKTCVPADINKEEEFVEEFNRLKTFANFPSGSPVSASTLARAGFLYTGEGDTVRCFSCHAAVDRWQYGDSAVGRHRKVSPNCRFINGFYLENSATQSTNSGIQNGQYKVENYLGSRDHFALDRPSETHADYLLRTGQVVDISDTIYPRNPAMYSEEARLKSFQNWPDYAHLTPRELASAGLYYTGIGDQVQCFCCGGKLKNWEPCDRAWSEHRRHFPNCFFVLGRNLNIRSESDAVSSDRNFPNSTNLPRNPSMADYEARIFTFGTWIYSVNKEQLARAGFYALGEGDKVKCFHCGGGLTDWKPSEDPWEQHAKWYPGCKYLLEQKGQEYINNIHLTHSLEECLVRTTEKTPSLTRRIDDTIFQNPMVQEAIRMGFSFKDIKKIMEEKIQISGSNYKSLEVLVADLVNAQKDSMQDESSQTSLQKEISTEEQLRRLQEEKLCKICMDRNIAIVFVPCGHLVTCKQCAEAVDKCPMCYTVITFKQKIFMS

Regarding `C[C@]12C(=O)N(CCCO)[C@@H]3C(=O)N(c4ccc(Cl)cc4)CC=CC31O[C@@H]1/C=C\CCCOC(=O)C12` (stereo not given in full), the z-score was -0.468 in [1]; -0.0146 (inactive) in [2]; -0.291 (inactive) in assay [3]; -0.553 (inactive) in [5]; -0.965 (inactive) in assay [6]; -0.477 (inactive) in assay [7]. Moreover, the figures for the z-score in assay [8] and in assay [9] were -0.464 (inactive) and -0.217, respectively. Further, the composite z-score in assay [4] was 0.0021 (inactive); in assay [10], 0.734.

Take `CC(C)C(CO)N1C(=O)[C@@H]2[C@H]3C(=O)OCC=C[C@H]3OC23C=CCN(CCN2CCOCC2)C(=O)[C@@H]13` (stereo not given in full): the z-score is -0.173 in assay [1]; 0.306 (inactive) in assay [2]; -0.505 (inactive) in assay [3]; -0.814 (inactive) in [5]; 1.21 (inactive) in assay [6]; -0.934 (inactive) in [7]. The figures for the z-score in [8] and in assay [9] were -1.06 (inactive) and -0.371, respectively. For the same molecule, the composite z-score was 0.395 (inactive) in assay [4] and -0.518 in assay [10].

As to `COc1ccc([Si](C)(C)[C@@H]2[C@@H](CCO)O[C@]3(C(=O)N(Cc4ccccc4)c4ccc(N5C(=O)COc6ccccc65)cc43)[C@H]2C)cc1`, the z-score in assay [1] is 1.52; in assay [2] it was 2.09 (inactive); in [3], -0.657 (inactive); in assay [5] it was 1.2 (inactive); in [6], 4.54 (inactive); in [7] it was -0.141 (inactive). Besides, the figures for the z-score in [8] and in assay [9] were -0.266 (inactive) and -0.976, respectively. Moreover, the values for the composite z-score in [4] and in assay [10] were -0.0636 (inactive) and -0.0599, respectively.

Turning to `CC(C)N1C(=O)c2ccccc2[C@](C)(C(=O)O)[C@@H]1c1ccc(CO)cc1`, the z-score is 0.536 in assay [1]; -0.942 (inactive) in [2]; -0.0713 (inactive) in [3]; 0.332 (inactive) in assay [5]; 0.595 (inactive) in [6]; 0.0212 (inactive) in [7]. In addition, the z-score was 0.421 (inactive) in assay [8] and 0.125 in assay [9]. The figures for the composite z-score in [4] and in assay [10] were -0.218 (inactive) and 0.0767, respectively.

In the case of `CC[C@@H]1[C@@H]2C3C(=O)N(CC)C(=O)C3CC(=O)[C@@H]2[C@H](c2ccc(C)cc2)N1S(=O)(=O)c1ccc(C)cc1` (stereo not given in full), the z-score in assay [1] was -0.107; in [2] it was -1.67 (inactive); in [3], -1.27 (inactive); in assay [5], 0.409 (inactive); in assay [6] it was -1.13 (inactive); in assay [7], 0.694 (inactive). The z-score in assay [8] was 1.26 (inactive); in assay [9] it was 0.887. For the same molecule, the composite z-score in assay [4] was -0.415 (inactive); in assay [10], -0.0962.

With `COC(=O)[C@@]1(Cc2ccc(F)cc2)[C@H]2c3cc(C(=O)N(C)C)n(Cc4ccc(C)c(F)c4F)c3C[C@H]2CN1C(=O)c1ccccc1`, the z-score in assay [1] was 0.245; in assay [2], 0.534 (inactive); in assay [3], -0.231 (inactive); in assay [5], -0.0298 (inactive); in [6], 0.671 (inactive); in assay [7], 0.171 (inactive). Further, the z-score is 0.265 (inactive) in assay [8] and -0.455 in assay [9]. Also, the composite z-score in assay [4] was 0.059 (inactive); in assay [10] it was -0.102.

Take `COCCOC(=O)N1C(=O)[C@@]2(c3cc(C#CCNC(N)=O)ccc31)[C@H](c1ccc(OCCO)cc1)N1[C@H](c3ccccc3)[C@H](c3ccccc3)OC(=O)[C@H]1[C@@H]2C(=O)N1CCN(c2ncccn2)CC1`: the z-score in assay [1] was 0.26; in [2] it was 1.51 (inactive); in assay [3], -0.0528 (inactive); in assay [5], 2.5 (inactive); in [6], 2.05 (inactive); in [7], -0.157 (inactive). Moreover, the z-score in assay [8] was -0.327 (inactive); in assay [9], 0.0246. Further, the values for the composite z-score in assay [4] and in [10] were -0.239 (inactive) and 0.1, respectively.

As to `C=CCOC(=O)[C@@H]1[C@H]2C(=O)O[C@H](c3ccccc3)[C@H](c3ccccc3)N2[C@H](c2ccc(OCCOC(=O)[C@@H]3C[C@@H]4C(=O)N[C@@H](CCCCNC(C)=O)C(=O)N4[C@@H]3c3ccc(O)cc3)cc2)[C@@]12C(=O)Nc1ccc(I)cc12`, the z-score in assay [1] is 0.971; in [2], 1.8 (inactive); in assay [3] it was 0.668 (inactive); in assay [5], 0.42 (inactive); in [6], 1.67 (inactive); in [7], 0.514 (inactive). In addition, the z-score in assay [8] was 0.099 (inactive); in assay [9] it was 0.616. Moreover, the composite z-score in assay [4] was -1.19 (inactive); in assay [10], 0.158.

As for `CC(C)(C)OC(=O)CC[C@@]1(C(=O)N2CCCCC2)N=C(c2ccc(OCCCO)cc2)O[C@@H]1c1ccccc1N=[N+]=[N-]`, the z-score in assay [1] was -0.254; in assay [2] it was 0.601 (inactive); in [3], -1.73 (inactive); in assay [5], -0.279 (inactive); in [6], 0.879 (inactive); in [7] it was 0.264 (inactive). Further, the z-score in assay [8] was 1.36 (inactive); in [9], -0.408. For the same molecule, the composite z-score in [4] was 0.27 (inactive); in assay [10], -0.0474.

For the molecule `Cc1ccc(N2C(=O)c3ccccc3[C@](C)(C(=O)NC(C)C)[C@@H]2c2ccc(CO)cc2)nc1`, the z-score in assay [1] was -0.591; in assay [2] it was 0.201 (inactive); in [3], 0.761 (inactive); in [5], 0.599 (inactive); in assay [6] it was -0.243 (inactive); in assay [7], 0.381 (inactive). Further, the z-score in assay [8] was -0.111 (inactive); in [9], 0.818. The composite z-score in assay [4] is -3.7 (inactive); in assay [10], -0.272.

In the case of `O=C(N1CCOCC1)[C@@]1(CCS(=O)(=O)c2ccccc2)COC(c2ccc(OCCCO)cc2)=N1`, the z-score in assay [1] was 0.0754; in [2] it was 0.0036 (inactive); in [3], -0.262 (inactive); in assay [5], 0.193 (inactive); in [6] it was 0.0216 (inactive); in [7] it was -0.0668 (inactive). The values for the z-score in assay [8] and in assay [9] were 0.589 (inactive) and -0.387, respectively. Moreover, the composite z-score in [4] is 0.0576 (inactive); in [10] it was -0.02.

On to `C=CCNC(=O)[C@H]1[C@@H]2C(=O)O[C@@H](c3ccccc3)[C@@H](c3ccccc3)N2[C@@H](c2ccc(O)cc2)[C@]12C(=O)N(C(=O)OCCOC)c1ccc(C#CC3(O)CCCCCC3)cc12`, for which the z-score in [1] is -0.0051; in assay [2], -0.897 (inactive); in assay [3], 0.221 (inactive); in assay [5] it was 0.806 (inactive); in assay [6], 2.27 (inactive); in [7], 0.665 (inactive). Besides, the results for the z-score in assay [8] and in assay [9] were 0.951 (inactive) and 0.41, respectively. For the same molecule, the results for the composite z-score in assay [4] and in [10] were 0.157 (inactive) and 0.0479, respectively.

Regarding `COC(=O)c1ccc(OC)c(/C=C\CC(CCc2ccccc2)OC(=O)c2ccncc2)c1` (stereo not given), the z-score in assay [1] is 0.263; in assay [2], 0.0069 (inactive); in assay [3] it was 0.472 (inactive); in assay [5] it was 0.0619 (inactive); in assay [6], -0.0204 (inactive); in assay [7], 0.0514 (inactive). In addition, the z-score in assay [8] is -0.379 (inactive); in [9], 1.24. In addition, the composite z-score in assay [4] is -3.1 (inactive); in assay [10], 2.62.
